We go through eight compounds from PubChem BioAssay (NCI).

This is part of a sample that, as a whole, favours compounds with a hit. Of some 83,000 tested, about 20% had one in any assay.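 Testing used 96-well plates and a 48-hour single-concentration exposure. Example: -40 means 40% of the starting cells died.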 A number with no mark means an inactive call. Calls of active or inactive are those of the source. How the source made its calls: active means growth percent below 10; inactive means the rest.

Some test systems named below: NCI-H23 lung; NCI-H226 lung; NCI-H322M lung; HOP-62 NSCLC; NCI-H460 lung; HOP-92 NSCLC; NCI-H522 lung; A549/ATCC NSCLC; 786-0 renal; COLO 205 colon; DU-145 prostate; K-562 leukemia; MALME-3M melanoma; MDA-MB-231 breast; RXF 393 renal; SF-268 CNS; SF-295 CNS; SF-539 CNS; UACC-257 melanoma; M14 melanoma.
Holding throughout (assay): NCI-60 one-dose screen, 48 h (100 = growth as untreated, 0 = no growth, -100 = all killed)
Holding throughout (conditions): 10 µM unless noted

On to `COc1cccc(/C=C2\COc3ccc(O)c(O)c3C2=O)c1`, for which the growth in the experiment on NCI-H23 lung is 47%; with NCI-H226 lung, 79.1%; in the experiment with NCI-H322M lung, 36.4%; in the experiment on HOP-62 NSCLC, 4.02% (active); in the experiment with NCI-H460 lung, 28.7%; in the experiment on HOP-92 NSCLC, -12% (active). Further, the growth with NCI-H522 lung is -67% (active); in the experiment with A549/ATCC NSCLC it was 47.6%; with 786-0 renal it was -38.1% (active); with COLO 205 colon, 43.3%; in the experiment with DU-145 prostate it was 4.84% (active); with K-562 leukemia it was 11.7%. The growth was -26.3% (active) in the experiment with MALME-3M melanoma; 0.944% (active) in the experiment on MDA-MB-231 breast; -18.7% (active) in the experiment on RXF 393 renal; 5.27% (active) in the experiment with SF-268 CNS; 79.1% in the experiment on SF-295 CNS; -54.7% (active) in the experiment on SF-539 CNS. Further, the growth with UACC-257 melanoma is 28.1%; in the experiment with M14 melanoma, 26%.

`O=c1c2cnn(-c3ccccc3)c2n2c(CN3CCOCC3)nnc2n1-c1ccccc1`: the growth with NCI-H23 lung is 108%; with NCI-H226 lung it was 104%; in the experiment on NCI-H322M lung, 108%; in the experiment with HOP-62 NSCLC, 78.1%; with NCI-H460 lung, 102%; with HOP-92 NSCLC, 81.3%. Also, the growth in the experiment on NCI-H522 lung was 41.2%; in the experiment on A549/ATCC NSCLC, 76.9%; with 786-0 renal, 92.6%; in the experiment on COLO 205 colon it was 96.5%; in the experiment on DU-145 prostate, 105%; in the experiment on K-562 leukemia, 88.2%. The growth in the experiment with MALME-3M melanoma was 124%; with MDA-MB-231 breast, 106%; in the experiment on RXF 393 renal, 119%; with SF-268 CNS it was 104%; with SF-295 CNS, 98.6%; in the experiment with SF-539 CNS, 99.2%. The growth was 101% in the experiment with UACC-257 melanoma and 98.2% with M14 melanoma.

`COc1ccc(C2=C(Nc3ccc(C(=O)Nc4ccccc4)cc3)C(=O)N(C)C2=O)cc1`: the growth with NCI-H23 lung was 88.7%; with NCI-H226 lung it was 95.2%; in the experiment with NCI-H322M lung, 88.7%; with HOP-62 NSCLC, 72.2%; in the experiment on NCI-H460 lung it was 108%; in the experiment with HOP-92 NSCLC, 117%. Further, the growth in the experiment on NCI-H522 lung is 59.9%; with A549/ATCC NSCLC, 78.2%; in the experiment on 786-0 renal, 105%; with DU-145 prostate it was 98%; with K-562 leukemia, 81.5%; with MALME-3M melanoma, 93.7%. Further, the growth in the experiment with MDA-MB-231 breast is 83.2%; in the experiment with RXF 393 renal it was 105%; in the experiment on SF-268 CNS, 97.1%; in the experiment with SF-295 CNS, 98.9%; with SF-539 CNS, 97.6%; in the experiment with UACC-257 melanoma, 87.6%.

In the case of `COc1ccc(C/C(C)=C(/c2ccc(OCCN(C)C)cc2)c2ccc(OC(=O)NCc3ccccc3)cc2)cc1`, the growth was 83.1% with NCI-H23 lung; 97.7% with NCI-H226 lung; 80.8% in the experiment with NCI-H322M lung; 83.3% in the experiment on HOP-62 NSCLC; 22.9% with NCI-H460 lung; 38.2% in the experiment with HOP-92 NSCLC. For the same compound, the growth in the experiment on NCI-H522 lung is 50.4%; in the experiment on A549/ATCC NSCLC, 55%; in the experiment with 786-0 renal, 61.1%; in the experiment on DU-145 prostate it was 81.1%; with K-562 leukemia it was -29.2% (active); with MALME-3M melanoma, 88.5%. The growth is 57.9% in the experiment on MDA-MB-231 breast; 60.3% in the experiment with RXF 393 renal; 72.9% in the experiment with SF-268 CNS; 88% in the experiment on SF-295 CNS; 88.9% with SF-539 CNS; 75.8% in the experiment with UACC-257 melanoma. In addition, the growth with M14 melanoma was 25.1%.

With `c1ccc(-c2oc(-c3ccccc3)c(CN3CCCCC3)c2CN2CCCCC2)cc1`, the growth was 26% in the experiment with NCI-H23 lung; 47.5% with NCI-H226 lung; 52.9% in the experiment on NCI-H322M lung; 54.2% in the experiment on HOP-62 NSCLC; 24.8% with NCI-H460 lung; 4.02% (active) with HOP-92 NSCLC. Moreover, the growth in the experiment with NCI-H522 lung was 2.64% (active); in the experiment on A549/ATCC NSCLC, 56.2%; in the experiment on 786-0 renal it was 38.7%; with COLO 205 colon, 6.83% (active); with DU-145 prostate, 57.7%; in the experiment with K-562 leukemia, 7.49% (active). Besides, the growth with MALME-3M melanoma was -12.5% (active); with MDA-MB-231 breast, 29.6%; in the experiment on RXF 393 renal, 2.14% (active); with SF-268 CNS, 57.9%; in the experiment on SF-295 CNS, 37.3%; in the experiment with SF-539 CNS, 46.7%. Further, the results for the growth with UACC-257 melanoma and in the experiment on M14 melanoma were 15.8% and 1.67% (active), respectively.

As for `COc1ccc2cc1Oc1ccc(cc1)C[C@H]1c3c(cc4c(c3Oc3cc5c(cc3OC)CCN(C)[C@@H]5C2)OCO4)CCN1C`, the growth with NCI-H23 lung is 75.9%; in the experiment with NCI-H226 lung, 87.4%; in the experiment with NCI-H322M lung, 56%; in the experiment with HOP-62 NSCLC, 115%; in the experiment on NCI-H460 lung, 59.4%; with HOP-92 NSCLC, 52.6%. Moreover, the growth is -18.8% (active) in the experiment on NCI-H522 lung; 47.2% in the experiment on A549/ATCC NSCLC; 53.5% in the experiment on 786-0 renal; 109% in the experiment with COLO 205 colon; 59.6% in the experiment with DU-145 prostate; -2.72% (active) with K-562 leukemia. The growth was -46.1% (active) in the experiment with MALME-3M melanoma; -5.97% (active) in the experiment on MDA-MB-231 breast; -18.7% (active) in the experiment on RXF 393 renal; 36.4% with SF-268 CNS; 58.1% in the experiment on SF-295 CNS; -55.7% (active) in the experiment with SF-539 CNS. Moreover, the growth in the experiment on UACC-257 melanoma is -78.4% (active); in the experiment with M14 melanoma, -86.2% (active).

Consider `CNC(=O)c1[nH]cc(-c2ccc(OC)cc2)c1-c1cc(OC)c2c(c1OC)OCO2`, for which the growth was 97.6% in the experiment with NCI-H23 lung; 97.8% in the experiment with NCI-H226 lung; 96.2% in the experiment on NCI-H322M lung; 85.3% with HOP-62 NSCLC; 105% with NCI-H460 lung; 89.6% with HOP-92 NSCLC. Moreover, the growth was 101% in the experiment with NCI-H522 lung; 99.1% with A549/ATCC NSCLC; 96.7% in the experiment with 786-0 renal; 118% with COLO 205 colon; 110% in the experiment on DU-145 prostate; 105% with K-562 leukemia. Besides, the growth in the experiment on MALME-3M melanoma is 95%; in the experiment with MDA-MB-231 breast, 100%; in the experiment with RXF 393 renal, 97.5%; in the experiment with SF-268 CNS, 101%; in the experiment with SF-295 CNS, 97.6%; in the experiment with SF-539 CNS, 103%. The growth in the experiment on UACC-257 melanoma is 104%; in the experiment on M14 melanoma, 101%.

In the case of `CC1=NC2=Nn3c(c4cnn(-c5ccccc5)c4n/c3=N\N)NN2C(c2ccccc2)=C1`, the growth in the experiment with NCI-H23 lung was 87.5%; in the experiment with NCI-H226 lung, 90.7%; in the experiment with NCI-H322M lung, 87.6%; in the experiment with HOP-62 NSCLC, 96.1%; in the experiment with NCI-H460 lung, 88.5%; in the experiment on HOP-92 NSCLC, 74.3%. Besides, the growth with NCI-H522 lung is 89%; in the experiment on A549/ATCC NSCLC, 96%; in the experiment with 786-0 renal, 104%; in the experiment with COLO 205 colon, 107%; with DU-145 prostate, 105%; with K-562 leukemia it was 102%. Further, the growth is 87.9% with MALME-3M melanoma; 88.7% in the experiment with MDA-MB-231 breast; 74% in the experiment on RXF 393 renal; 96.1% in the experiment with SF-268 CNS; 90.7% with SF-295 CNS; 94.7% with SF-539 CNS. In addition, the results for the growth in the experiment on UACC-257 melanoma and with M14 melanoma were 101% and 93.1%, respectively.
